# Compounds without any hit were thinned out: in the full panel of roughly 83,000, 20% have a hit.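 Step 1: grow cells in 96-well plates. Step 2: add test compound at a single concentration. Step 3: incubate 48 h. Step 4: record percent growth.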 A number with no mark means an inactive call. Calls of active or inactive are those of the source. The calls were made as follows: active = growth percent below 10; inactive = the rest.
# Assays:
# Assay in all cases: NCI-60 one-dose screen, 48 h (100 = growth as untreated, 0 = no growth, -100 = all killed)
# Conditions in all cases: 10 µM
# HT29 colon = test system: HT29 colon
# SNB-75 CNS = test system: SNB-75 CNS
# SNB-19 CNS = test system: SNB-19 CNS
# U251 CNS = test system: U251 CNS
# PC-3 prostate = test system: PC-3 prostate
# SK-MEL-5 melanoma = test system: SK-MEL-5 melanoma
# UACC-62 melanoma = test system: UACC-62 melanoma
# LOX IMVI melanoma = test system: LOX IMVI melanoma
# SK-MEL-28 melanoma = test system: SK-MEL-28 melanoma
# SK-MEL-2 melanoma = test system: SK-MEL-2 melanoma
# EKVX NSCLC = test system: EKVX NSCLC
# SN12C renal = test system: SN12C renal
# UO-31 renal = test system: UO-31 renal
# TK-10 renal = test system: TK-10 renal
# ACHN renal = test system: ACHN renal
# CAKI-1 renal = test system: CAKI-1 renal
# A498 renal = test system: A498 renal
# CCRF-CEM leukemia = test system: CCRF-CEM leukemia
# MOLT-4 leukemia = test system: MOLT-4 leukemia
# SR leukemia = test system: SR leukemia
Structure (SMILES),growth (HT29 colon),growth (SNB-75 CNS),growth (SNB-19 CNS),growth (U251 CNS),growth (PC-3 prostate),growth (SK-MEL-5 melanoma),growth (UACC-62 melanoma),growth (LOX IMVI melanoma),growth (SK-MEL-28 melanoma),growth (SK-MEL-2 melanoma),growth (EKVX NSCLC),growth (SN12C renal),growth (UO-31 renal),growth (TK-10 renal),growth (ACHN renal),growth (CAKI-1 renal),growth (A498 renal),growth (CCRF-CEM leukemia),growth (MOLT-4 leukemia),growth (SR leukemia)
COc1ccc(/C=C/C(=O)Nc2ccc(-c3nc4ccc(OC)cc4s3)cc2)cc1,110%,102%,105%,109%,101%,104%,108%,92.3%,111%,105%,100%,103%,85.2%,109%,114%,104%,97.8%,98.3%,81.6%,86.7%
CC[C@H]1CCC/C=C/[C@@H]2C[C@H](O)C[C@H]2[C@H](O)/C=C/C(=O)O1,-56.8% (active),27.5%,29.7%,15.7%,13.6%,-99.6% (active),-0.469% (active),-93.5% (active),-0.327% (active),-48.1% (active),-1.36% (active),3.46% (active),-9.94% (active),-48% (active),0.373% (active),-0.599% (active),-45.3% (active),7.71% (active),0.81% (active),2.29% (active)
COc1ccc(-c2nc3ccccn3c2-c2nnc(-c3cc(OC)c(OC)c(OC)c3)o2)cc1,70.4%,59.9%,44.5%,45.8%,98.2%,44.7%,68.5%,78.1%,83.6%,92.1%,71%,69.7%,77.7%,77.9%,49.4%,80.1%,48.2%,88.4%,92.1%,37.7%
COc1ccc2nc3ccccc3c(NCCNCC(C)O)c2c1 (stereo unspecified),1.38% (active),28.1%,0.0735% (active),1.29% (active),4.7% (active),10.3%,-59.9% (active),-47.1% (active),8.18% (active),-21.8% (active),7.84% (active),-4.73% (active),17.9%,8.4% (active),-3.07% (active),42.5%,-48.5% (active),5.94% (active),6.77% (active),4.1% (active)
COc1cc(/C=C2\Oc3cc(OCC(=O)c4ccccc4)ccc3C2=O)cc(OC)c1OC,112%,104%,118%,90.1%,85.2%,98.7%,96.7%,98.5%,108%,122%,108%,109%,67.6%,151%,89.6%,119%,105%,73.2%,91%,
COc1ccc(-c2nc3ncccn3c2-c2nnc(-c3ccsc3C)o2)cc1,103%,17.5%,68.9%,72.4%,83.6%,81%,78.3%,88.4%,78.2%,90.5%,94.5%,87.7%,73.8%,96.7%,72.3%,82.9%,99.4%,90.1%,97%,83.4%
COc1ccc(/C(=C2\O[C@@H]([C@H]3COC(C)(C)O3)[C@H]3OC(C)(C)O[C@@H]23)c2cc(OC)c(OC)c(OC)c2)cc1O,107%,6.11% (active),47.4%,46.2%,30.6%,59.6%,93.2%,36.9%,59.6%,103%,90.2%,57.7%,49.1%,109%,44.7%,93%,63.3%,47.9%,59.9%,25.4%
COc1cc(-c2cc(C(=O)N3CCN(C(=O)c4ccccc4NCc4cccs4)CC3)nc3cc(-c4ccccc4)nn23)cc(OC)c1OC,28%,71%,85.1%,72.1%,34%,37.9%,60%,70%,81.5%,68.4%,94.4%,87.5%,39.8%,70.1%,73.9%,55.2%,74.2%,73.9%,79.3%,23%
COc1ccc2c(c1)/C(=C\c1c[nH]c3ccc(OC)cc13)C(=O)N2,24.9%,46.7%,77.3%,56.2%,60.6%,46.3%,39.3%,35.9%,71.7%,33.4%,47.8%,52.8%,46.8%,81.7%,39.6%,21.3%,34.6%,28.6%,11.7%,14.7%
CCN1CCC(CCOC)(CN2c3ccccc3Sc3ccc(Cl)cc32)C1 (stereo unspecified),7.66% (active),47.8%,70.8%,40.5%,35.7%,-49.1% (active),-46.7% (active),-5.49% (active),58.2%,88.5%,56.7%,59.7%,8.09% (active),64.1%,47.2%,46.6%,56.6%,30.5%,22.5%,40.4%
O=C(Nc1ccc(Cl)c(Cl)c1)Nc1c(Oc2ccc(Cl)c(Cl)c2)ccc(Cl)c1S(=O)(=O)O,4.55% (active),-11.6% (active),48.3%,22.1%,19.6%,7.15% (active),31.6%,33.8%,54.8%,-1.82% (active),38.2%,36.4%,21.2%,25.3%,61.2%,12.1%,-13.3% (active),13.5%,25%,1.34% (active)
Cc1nc2oc3ccccc3c(=O)c2cc1C(=O)NCc1ccccc1,94.1%,80.9%,84.9%,64.7%,90.9%,81%,31.1%,55.9%,78.5%,9.34% (active),69.3%,99%,63.3%,87.6%,63.3%,52%,92.5%,76.9%,66.7%,69.7%
CCN1CCC2(CC1)OC(c1ccccc1)C(c1ccccc1)O2 (stereo unspecified),96%,88.2%,112%,109%,89.1%,105%,115%,90.8%,107%,105%,107%,110%,87.2%,103%,109%,111%,98.9%,91.7%,96.5%,96.9%
Cc1ccc(NC(=O)CSc2nc3ccccc3c(=O)n2CCc2ccccc2)c(C(=O)O)c1,111%,84.3%,105%,101%,97.8%,105%,99.9%,99.6%,108%,89.8%,73.4%,96.6%,78.5%,117%,91.1%,81.5%,87%,,,
O=C(/C(=C/c1ccccc1)CN1CCCCC1)c1ccccc1,-30.6% (active),30.6%,45.9%,-22.7% (active),-9.65% (active),-86% (active),-67% (active),-75.1% (active),-63% (active),-67% (active),6.23% (active),-47.5% (active),-93.8% (active),-41.3% (active),-59.3% (active),-3.31% (active),-77.1% (active),7.4% (active),3.27% (active),-12.4% (active)
NC(=O)SCC(=O)Nc1ccc(S(N)(=O)=O)cc1,107%,96.3%,104%,104%,100%,102%,89%,97%,113%,111%,112%,95.6%,86.4%,106%,112%,104%,100%,106%,113%,110%
